# Measurements from PubChem BioAssay.
# The source made the active and inactive calls. Unless noted, the rule behind the calls is not given here.
# What was measured:
# [1] = circadian clock period modulators, cell-based, LOPAC library, luminescence reporter (AID 2774); details: circadian reporter cells, at 7 µM, actives lie on both sides;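 note: values are relative to mean of DMSO wells on each plate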
# [2] = test system: Hepatitis C virus NS3 helicase; test: HCV NS3 helicase inhibitors, primary screen, biochemical, fluorescence polarization, LOPAC1280 library (AID 687035; in the data active = inhibition above about 37%); details: Purified HCV NS3 helicase, Cy5-dT15 ssDNA binding fluorescence polarization; stronger effect = higher value; concentration not given here
# [3] = Cy5 fluorescence quenching or enhancement artefacts, artefact control for HCV NS3 helicase inhibitor project, biochemical, LOPAC1280 (AID 687037); details: Cy5-DNA-NS3h complex fluorescence interference counterscreen
# [4] = sensitizers of A549 cells to miR-34 induction, primary screen, imaging, A549 dox-inducible miR-34, nuclei and caspase counts (AID 1347080;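 active = compounds whose cell count with miR-34 switched on is under 0.7 times the count with it off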); details: A549 miR-34 inducible, Hoechst nuclei count, 48 h
# [5] = phospholipid biosynthesis inhibitors in animal cells, primary screen, cell-based, LOPAC library, screen 4 (AID 1347384); details: phospholipid biosynthesis inhibition screen, at 10 µM
# [6] = viability rescue of complex I mutant cybrids, primary screen, cell-based, galactose medium, ATP luminescence (AID 1645843;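 active = z-score of at least 1.8 in each of two replicates, scored against plate mean and spread of sample wells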;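 note: positive z means more ATP and so rescue of galactose-driven cybrid death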); details: complex I mutant cybrid cells, 72 h, stronger effect = higher value
# [7] = liver-stage malaria parasite growth inhibition, primary screen, cell-based, HepG2, luciferase luminescence, HepG2 viability (AID 624349; in the data active = parasite load remaining mostly below about 12%, no sharp cut-off; inactive = mostly above about 10%;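 note: 100% = mean of DMSO negative control wells on the same plate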); details: P. berghei liver stage in HepG2, luciferase luminescence, concentration not given here; parasite load remaining: stronger effect = lower value; viability: measured here: HepG2 viability without parasites
# [8] = stronger effect = lower value, cell number ratio, induced over uninduced
# [9] = measured here: relative caspase fold change +Dox/-Dox
# [10] = measured here: total cells with miR-34 induction, stronger effect = lower value
# [11] = measured here: total cells without miR-34 induction
Structure (SMILES),period change [1],inhibition [2],fluorescence ratio (interference) [3],"fold change [4, 8]","fold change [4, 9]","cell count [4, 10]","cell count [4, 11]",outcome [5],z-score [6],parasite load remaining [7],viability [7] [%]
COc1cccc(OC)c1OCCNCC1CSc2ccccc2O1 (configuration not stated),0.065 h (inactive),0% (inactive),1 (inactive),1.03 (inactive),1.19,7530,7340,inactive,-1.31 (inactive),–,–
C[C@H]1CC2C3CCC4=CC(=O)C=C[C@]4(C)[C@@]3(Cl)[C@@H](O)C[C@]2(C)[C@@]1(O)C(=O)CO (some centres not stated),-0.07 h (inactive),-3% (inactive),1 (inactive),0.918 (inactive),1.96,7200,7840,inactive,1.25 (inactive),–,–
CNCC[C@H](Oc1ccc(C(F)(F)F)cc1)c1ccccc1,0.185 h (inactive),-2% (inactive),1 (inactive),1.08 (inactive),0.944,7270,6730,inactive,-0.925 (inactive),–,–
Nc1ncnc2c1nc(Br)n2C1OC2COP(=O)(O)O[C@@H]2C1O (some centres not stated),-0.095 h (inactive),-5% (inactive),0.9 (inactive),0.962 (inactive),1.6,8440,8780,inactive,0.735 (inactive),–,–
N=C(N)c1ccc(N)cc1,-0.005 h (inactive),-2% (inactive),1 (inactive),0.998 (inactive),2.25,8960,8980,inactive,-0.075 (inactive),–,–
CC(=O)N[C@@H](Cc1c[nH]c2ccccc12)C(=O)OCc1cc(C(F)(F)F)cc(C(F)(F)F)c1,0.005 h (inactive),-3% (inactive),0.9 (inactive),1.03 (inactive),1.8,9980,9690,inactive,-0.03 (inactive),–,–
N#Cc1cc([N+](=O)[O-])c2sc(C(N)=O)[n+]([O-])c2c1,–,-4% (inactive),1 (inactive),1.08 (inactive),1.61,7220,6660,inactive,-1.46 (inactive),32.2% (inactive),76.2
C=C1C(=O)O[C@@H]2[C@H]3O[C@]3(C)CCC=C(C)CC[C@@H]12,-0.22 h (inactive),-6% (inactive),1 (inactive),1.05 (inactive),1.06,5750,5500,inactive,-1.27 (inactive),–,–
COc1ccccc1CNCCCCCCNCCCCCCCCNCCCCCCNCc1ccccc1OC,0.295 h (inactive),11% (inactive),1 (inactive),1.1 (inactive),0.839,8650,7890,inactive,-1.19 (inactive),–,–
O=C1CCC(c2ccc(-n3ccnc3)cc2)=NN1,-0.075 h (inactive),-1% (inactive),1 (inactive),1.07 (inactive),0.666,10200,9510,inactive,-0.165 (inactive),–,–
NC1CCN(O)C1=O (configuration not stated),0.11 h (inactive),0% (inactive),1 (inactive),0.997 (inactive),1.98,10200,10200,inactive,0.075 (inactive),–,–
NCC(O)C1CCCCCCC1 (configuration not stated),-0.04 h (inactive),-3% (inactive),1 (inactive),0.963 (inactive),1.08,9960,10300,inactive,0.085 (inactive),–,–
CC1C(=O)N(C)C(=O)c2nc[nH]c21 (configuration not stated),0.13 h (inactive),-3% (inactive),0.9 (inactive),0.928 (inactive),1.21,9940,10700,inactive,0.22 (inactive),–,–
OCC1NCC(O)C(O)C1O (configuration not stated),0.035 h (inactive),-2% (inactive),1 (inactive),0.93 (inactive),1.34,9950,10700,inactive,-0.145 (inactive),–,–
O=C(O)Cc1ccc(O)c(O)c1,-0.08 h (inactive),-1% (inactive),1 (inactive),0.965 (inactive),1.22,9890,10200,inactive,-0.87 (inactive),–,–
CC(C)C[C@H](NC(=O)C1OC1C(=O)O)C(=O)NCCCCN=C(N)N (some centres not stated),-0.035 h (inactive),0% (inactive),1 (inactive),0.999 (inactive),1.62,9550,9560,inactive,0.15 (inactive),–,–
O=[N+]([O-])c1ccc(CNc2nc(NCc3cccc(C(F)(F)F)c3)nc3nc[nH]c23)cc1,–,–,–,1.02 (inactive),2.13,7880,7740,inactive,-0.05 (inactive),41.7% (inactive),142
CN1CCC2(CCN3CCc4c(oc5ccccc45)C3C2)N(C)C1=O (configuration not stated),0.125 h (inactive),3% (inactive),1 (inactive),1.04 (inactive),0.751,7560,7300,inactive,-0.87 (inactive),–,–
O=C(O)/C(=C/c1c(C(=O)O)[nH]c2cc(Cl)cc(Cl)c12)c1ccccc1,0.21 h (inactive),0% (inactive),1 (inactive),1.07 (inactive),0.725,9940,9320,inactive,1.03 (inactive),–,–

Structure (SMILES),period change [1],inhibition [2],fluorescence ratio (interference) [3],"fold change [4, 8]","fold change [4, 9]","cell count [4, 10]","cell count [4, 11]",outcome [5],z-score [6],parasite load remaining [7],viability [7] [%]
CCCCCCC/C=C\CCCCCCCCC(=O)O,0.02 h (inactive),-4% (inactive),0.9 (inactive),1.08 (inactive),0.494,10900,10100,inactive,0.87 (inactive),–,–
NO,-0.195 h (inactive),1% (inactive),1 (inactive),1.15 (inactive),1.06,10000,8720,inactive,0.49 (inactive),–,–
CC(O)C(O)[C@H]1CNc2nc(N)[nH]c(=O)c2N1 (some centres not stated),-0.26 h (inactive),-4% (inactive),1 (inactive),0.979 (inactive),1.26,10500,10800,inactive,0.515 (inactive),–,–
C=CCN1CCc2c(cc(O)c(O)c2Cl)C(c2ccccc2)C1 (configuration not stated),0.25 h (inactive),-4% (inactive),1 (inactive),1.02 (inactive),1.32,7830,7660,inactive,-0.925 (inactive),–,–
CC(N)(Cc1ccc(O)cc1)C(=O)O (configuration not stated),-0.14 h (inactive),-1% (inactive),0.9 (inactive),1 (inactive),0.646,9440,9440,inactive,1.32 (inactive),–,–
Nc1ccc(CCNc2ncnc3c2ncn3C2OC(CO)C(O)C2O)cc1 (configuration not stated),0.215 h (inactive),-1% (inactive),1 (inactive),1.01 (inactive),1.75,10600,10500,inactive,0.795 (inactive),–,–
CN1CCCC1CCOC(C)(c1ccccc1)c1ccc(Cl)cc1 (configuration not stated),0.12 h (inactive),-3% (inactive),1 (inactive),1.24 (inactive),1.31,4130,3330,inactive,-1.51 (inactive),–,–
Cc1cccc(C2CN(C)CCc3c2cc(O)c(O)c3Cl)c1 (configuration not stated),0.11 h (inactive),-4% (inactive),1 (inactive),0.998 (inactive),1.65,6330,6340,inactive,-1.29 (inactive),–,–
O=c1cc(O)cc(/C=C/c2ccc(O)c(O)c2)o1,-0.02 h (inactive),-1% (inactive),1 (inactive),1.09 (inactive),1.07,9040,8270,inactive,-0.475 (inactive),–,–
CNC(=O)[C@H]1O[C@@H](n2cnc3c(NCc4ccc(N)cc4)ncnc32)C(O)[C@H]1O (some centres not stated),-0.095 h (inactive),-2% (inactive),1 (inactive),1 (inactive),1.7,9670,9680,inactive,0.09 (inactive),–,–
O=C(O)CCCC[C@@H]1CCSS1,0.11 h (inactive),0% (inactive),1 (inactive),0.958 (inactive),0.931,9120,9520,inactive,0.53 (inactive),–,–
CSc1nc(N)c2ncn([C@@H]3O[C@H](COP(=O)(O)OP(=O)(O)OP(=O)(O)O)[C@H](O)C3O)c2n1 (some centres not stated),-0.07 h (inactive),41% (active),1 (inactive),0.981 (inactive),2.88,9690,9880,inactive,1.04 (inactive),–,–
O=C(O)C1CCNCC1,-0.105 h (inactive),-2% (inactive),1 (inactive),1.1 (inactive),0.954,10700,9760,inactive,0.31 (inactive),–,–
CC(N)=NCCCC[C@@H](N)C(=O)O,0.055 h (inactive),-4% (inactive),0.9 (inactive),1.08 (inactive),1.26,11400,10600,inactive,0.39 (inactive),–,–
Cc1cn([C@H]2C[C@@H](N=[N+]=[N-])[C@@H](CO)O2)c(=O)[nH]c1=O,0.06 h (inactive),-1% (inactive),0.9 (inactive),1.13 (inactive),1.91,8200,7230,inactive,0.445 (inactive),–,–
CN1CCc2ccccc2Cc2[nH]c3ccccc3c2CC1,-0.08 h (inactive),-2% (inactive),1 (inactive),1.04 (inactive),0.882,9860,9460,inactive,-0.35 (inactive),–,–
CCN1C(=O)C=CC1=O,0.135 h (inactive),-3% (inactive),1 (inactive),0.985 (inactive),1.06,9620,9760,inactive,-0.99 (inactive),–,–
Cc1cccc(C)c1OCC(N)C(C)C (configuration not stated),-0.08 h (inactive),-3% (inactive),1 (inactive),1.09 (inactive),0.766,11200,10300,inactive,-0.425 (inactive),–,–
Nc1nc(Cl)nc2c1ncn2[C@@H]1O[C@H](COP(=O)(O)OP(=O)(O)OP(=O)(O)O)[C@H](O)C1O (some centres not stated),-0.055 h (inactive),37% (active),1 (inactive),1.14 (inactive),1.19,2920,2560,inactive,0.235 (inactive),–,–
